{"source": "PubChem BioAssay AID2254", "about": "(The Scripps Research Institute Molecular Screening Center, 2010)", "note": "Activity calls are given as the source filed them. How the calls were made is not given here.", "data": [{"test": "human RBBP9 inhibitor potency, late-stage follow-up, biochemical, gel-based ABPP, IC50 (AID 2254)", "settings": "fluorophosphonate probe labeling of RBBP9", "values": [{"smiles": "C/C(=N\\OC(=O)C1CCCCC1)c1nccs1", "IC50": "> 100 µM (inactive)"}, {"smiles": "C/C(=N\\OC(=O)c1ccccc1)c1nccs1", "IC50": "> 100 µM (inactive)"}, {"smiles": "COc1ccc(C(=O)O/N=C(\\C)c2nccs2)cc1", "IC50": "> 100 µM (inactive)"}, {"smiles": "C/C(=N\\OC(=O)c1ccc(Cl)cc1)c1nccs1", "IC50": "> 100 µM (inactive)"}, {"smiles": "C/C(=N\\OC(=O)c1ccc(F)cc1)c1nccs1", "IC50": "> 100 µM (inactive)"}, {"smiles": "CC1=CC(=NOC(=O)/C=C/c2ccccc2)C=C(C)C1=O", "IC50": "> 100 µM (inactive)"}, {"smiles": "COc1ccc(C(=O)ON=C2C=C(C)C(=O)C(C)=C2)cc1", "IC50": "> 100 µM (inactive)"}]}]}
